We go through 8 sequences from PMC7862700, “An all-to-all approach to the identification of sequence-specific readers for epigenetic DNA modifications on cytosine”.

Common to all, as to test: DAPPL (digital affinity profiling via proximity ligation, sequencing); 10 mM Tris-HCl pH 7.5, 50 mM NaCl, 1 mM DTT, 4% glycerol, room temperature, 30 min; GST-TFs on glutathione beads, 16-mer random dsDNA library, 0.1% formaldehyde crosslink after washing; high values mean tight binding
Holding throughout (details): protein: recombinant; tags: N-terminal GST; dsDNA, one strand shown

The target of assay [1] is T1, ERF (Homo sapiens, UniProt P50548 1-548).
T1 sequence: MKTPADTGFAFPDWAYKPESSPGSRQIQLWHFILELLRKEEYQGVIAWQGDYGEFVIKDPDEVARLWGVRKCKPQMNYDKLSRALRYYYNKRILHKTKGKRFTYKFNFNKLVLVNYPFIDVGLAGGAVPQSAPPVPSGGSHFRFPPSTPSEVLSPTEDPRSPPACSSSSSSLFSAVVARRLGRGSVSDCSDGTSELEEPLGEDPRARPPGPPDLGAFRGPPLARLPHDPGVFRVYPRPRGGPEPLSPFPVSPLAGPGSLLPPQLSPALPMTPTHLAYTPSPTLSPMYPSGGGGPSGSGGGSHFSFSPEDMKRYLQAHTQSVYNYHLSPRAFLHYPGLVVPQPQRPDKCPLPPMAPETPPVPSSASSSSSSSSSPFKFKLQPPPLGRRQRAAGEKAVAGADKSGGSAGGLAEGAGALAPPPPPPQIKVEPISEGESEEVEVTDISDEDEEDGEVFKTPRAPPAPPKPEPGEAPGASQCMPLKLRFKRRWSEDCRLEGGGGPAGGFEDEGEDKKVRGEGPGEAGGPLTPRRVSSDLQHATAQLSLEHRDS
In outline: (§1)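 Yeast served to express human transcription factors as GST fusions, which were then captured on glutathione beads and labelled with DNA barcodes. Pooled with a tag-only sample, they were incubated with 200 nmole of a 16-mer random double-stranded DNA library for 30 min at room temperature in Tris/NaCl/DTT/glycerol buffer, washed, crosslinked with 0.1% formaldehyde, ligated by proximity, amplified by PCR and sequenced. Dividing each hexamer's read frequency for a factor by its frequency for the tag-only sample gives the binding signal.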

Assay [2] has as its target T2, ETV3L (Homo sapiens, UniProt Q6ZN32 1-361).
T2 sequence: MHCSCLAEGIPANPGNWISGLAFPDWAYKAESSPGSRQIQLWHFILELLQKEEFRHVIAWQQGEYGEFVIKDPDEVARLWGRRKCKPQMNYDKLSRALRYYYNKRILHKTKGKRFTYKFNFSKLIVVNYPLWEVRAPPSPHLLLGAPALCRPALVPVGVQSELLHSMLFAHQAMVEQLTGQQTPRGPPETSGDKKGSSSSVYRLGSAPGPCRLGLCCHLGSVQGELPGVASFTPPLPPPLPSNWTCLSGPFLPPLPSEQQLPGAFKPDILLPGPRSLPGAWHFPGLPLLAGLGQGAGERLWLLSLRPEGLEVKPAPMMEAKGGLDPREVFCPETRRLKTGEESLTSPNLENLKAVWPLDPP
In outline: as §1

For assay [3], the target named is T3, ETS2 (Homo sapiens, UniProt P15036 1-469).
T3 sequence: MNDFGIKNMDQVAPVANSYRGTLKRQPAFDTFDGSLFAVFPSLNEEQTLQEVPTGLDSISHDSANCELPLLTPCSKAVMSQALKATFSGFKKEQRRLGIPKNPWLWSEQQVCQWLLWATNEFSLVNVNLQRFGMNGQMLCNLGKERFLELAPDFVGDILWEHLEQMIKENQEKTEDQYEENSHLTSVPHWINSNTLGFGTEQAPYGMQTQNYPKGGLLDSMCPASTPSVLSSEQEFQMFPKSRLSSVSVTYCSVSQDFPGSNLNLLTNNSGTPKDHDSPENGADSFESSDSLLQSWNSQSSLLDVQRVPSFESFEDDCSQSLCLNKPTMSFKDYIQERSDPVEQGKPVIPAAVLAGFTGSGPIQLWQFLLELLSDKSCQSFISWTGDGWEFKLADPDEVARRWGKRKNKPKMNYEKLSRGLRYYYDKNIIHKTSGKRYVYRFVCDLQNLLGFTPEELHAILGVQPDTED
A digest of the protocol:
as §1

Assay [4] has as its target T4, SPDEF (Homo sapiens, UniProt O95238 1-335).
T4 sequence: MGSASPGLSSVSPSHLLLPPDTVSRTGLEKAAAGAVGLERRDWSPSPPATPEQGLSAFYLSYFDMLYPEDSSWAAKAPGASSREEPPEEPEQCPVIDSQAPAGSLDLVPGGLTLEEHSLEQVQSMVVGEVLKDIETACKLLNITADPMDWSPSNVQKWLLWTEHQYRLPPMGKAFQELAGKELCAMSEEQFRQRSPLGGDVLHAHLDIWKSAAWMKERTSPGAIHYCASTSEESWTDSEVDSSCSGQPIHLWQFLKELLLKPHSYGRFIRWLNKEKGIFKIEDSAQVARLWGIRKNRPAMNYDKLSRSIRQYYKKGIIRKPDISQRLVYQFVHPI
In outline: as §1

Assay [5] concerns the target T5, ETV7 (Homo sapiens, UniProt Q9Y603 1-341).
T5 sequence: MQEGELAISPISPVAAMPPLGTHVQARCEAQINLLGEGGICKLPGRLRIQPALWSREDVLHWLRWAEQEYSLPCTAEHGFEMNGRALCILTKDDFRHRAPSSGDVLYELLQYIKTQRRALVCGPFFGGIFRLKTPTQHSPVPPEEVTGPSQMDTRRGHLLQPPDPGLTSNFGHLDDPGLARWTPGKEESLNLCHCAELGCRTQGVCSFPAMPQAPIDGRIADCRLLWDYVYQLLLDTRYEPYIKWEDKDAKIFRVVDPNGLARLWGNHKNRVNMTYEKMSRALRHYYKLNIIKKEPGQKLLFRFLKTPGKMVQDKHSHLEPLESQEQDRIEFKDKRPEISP
In outline:
as §1

The target of assay [6] is T6, ELF5 (Homo sapiens, UniProt Q9UKW6-2 1-255).
T6 sequence: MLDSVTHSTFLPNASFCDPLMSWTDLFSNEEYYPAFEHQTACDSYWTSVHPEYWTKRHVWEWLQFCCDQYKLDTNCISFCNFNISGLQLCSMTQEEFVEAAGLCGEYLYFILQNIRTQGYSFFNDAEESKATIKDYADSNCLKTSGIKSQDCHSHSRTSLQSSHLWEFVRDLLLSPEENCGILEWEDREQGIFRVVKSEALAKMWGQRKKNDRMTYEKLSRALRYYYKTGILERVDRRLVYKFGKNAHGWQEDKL
A digest of the protocol: as §1

Assay [7] addresses T7, ETV3 (Homo sapiens, UniProt P41162-2 1-143).
T7 sequence: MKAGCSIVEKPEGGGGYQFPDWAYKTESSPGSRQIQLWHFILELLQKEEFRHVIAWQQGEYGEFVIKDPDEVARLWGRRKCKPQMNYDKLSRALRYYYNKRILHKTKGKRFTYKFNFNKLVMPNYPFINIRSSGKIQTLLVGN
A digest of the protocol:
as §1

The target of assay [8] is ETV6 (Homo sapiens, UniProt P41212 1-452). In outline: as §1
Sequence of ETV6 (P41212 whole entry): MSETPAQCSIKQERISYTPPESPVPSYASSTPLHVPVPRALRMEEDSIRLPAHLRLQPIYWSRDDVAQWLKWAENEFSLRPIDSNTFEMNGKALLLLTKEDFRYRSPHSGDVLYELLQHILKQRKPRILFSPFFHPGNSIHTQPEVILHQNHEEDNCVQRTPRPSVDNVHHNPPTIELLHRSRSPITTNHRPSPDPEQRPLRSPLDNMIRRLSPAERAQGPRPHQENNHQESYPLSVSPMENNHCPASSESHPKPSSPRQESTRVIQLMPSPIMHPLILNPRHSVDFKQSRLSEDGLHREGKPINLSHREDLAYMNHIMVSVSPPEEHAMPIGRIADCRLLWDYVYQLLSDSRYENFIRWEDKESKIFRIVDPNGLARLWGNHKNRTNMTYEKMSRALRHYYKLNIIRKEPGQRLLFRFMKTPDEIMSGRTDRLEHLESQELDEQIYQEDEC

On to GAAGCA, for which the binding signal is 1.24 fold enrichment (6-mer frequency, TF over GST control) in assay [1]; 1.18 fold enrichment (6-mer frequency, TF over GST control) in assay [2]; 1.32 fold enrichment (6-mer frequency, TF over GST control) in assay [3]; 1.33 fold enrichment (6-mer frequency, TF over GST control) in assay [4]; 1.37 fold enrichment (6-mer frequency, TF over GST control) in assay [5]; 1.4 fold enrichment (6-mer frequency, TF over GST control) in assay [6]. Further, the binding signal in assay [7] is 1.36 fold enrichment (6-mer frequency, TF over GST control); in assay [8] it was 1.43 fold enrichment (6-mer frequency, TF over GST control).

Turning to TGTCCT, the binding signal in assay [1] was 1.5 fold enrichment (6-mer frequency, TF over GST control); in assay [2] it was 1.58 fold enrichment (6-mer frequency, TF over GST control); in assay [3], 1.47 fold enrichment (6-mer frequency, TF over GST control); in assay [4] it was 1.79 fold enrichment (6-mer frequency, TF over GST control); in assay [5], 1.4 fold enrichment (6-mer frequency, TF over GST control); in assay [6], 1.7 fold enrichment (6-mer frequency, TF over GST control). Also, the binding signal in assay [7] is 1.47 fold enrichment (6-mer frequency, TF over GST control); in assay [8] it was 1.25 fold enrichment (6-mer frequency, TF over GST control).

As for CCGCGT, the binding signal in assay [1] was 1.08 fold enrichment (6-mer frequency, TF over GST control); in assay [2], 1.11 fold enrichment (6-mer frequency, TF over GST control); in assay [3], 1.13 fold enrichment (6-mer frequency, TF over GST control); in assay [4] it was 1.12 fold enrichment (6-mer frequency, TF over GST control); in assay [5], 1.21 fold enrichment (6-mer frequency, TF over GST control); in assay [6], 1.27 fold enrichment (6-mer frequency, TF over GST control). Moreover, the binding signal in assay [7] is 1.13 fold enrichment (6-mer frequency, TF over GST control); in assay [8], 1.16 fold enrichment (6-mer frequency, TF over GST control).

On to CGGCTA, for which the binding signal is 1.07 fold enrichment (6-mer frequency, TF over GST control) in assay [1]; 1.19 fold enrichment (6-mer frequency, TF over GST control) in assay [2]; 1.07 fold enrichment (6-mer frequency, TF over GST control) in assay [3]; 1.25 fold enrichment (6-mer frequency, TF over GST control) in assay [4]; 1.26 fold enrichment (6-mer frequency, TF over GST control) in assay [5]; 1.19 fold enrichment (6-mer frequency, TF over GST control) in assay [6]. Moreover, the binding signal in assay [7] was 1.12 fold enrichment (6-mer frequency, TF over GST control); in assay [8], 1.27 fold enrichment (6-mer frequency, TF over GST control).

For the sequence CACATA, the binding signal in assay [1] is 1.17 fold enrichment (6-mer frequency, TF over GST control); in assay [2] it was 1.19 fold enrichment (6-mer frequency, TF over GST control); in assay [3] it was 1.1 fold enrichment (6-mer frequency, TF over GST control); in assay [4], 1.11 fold enrichment (6-mer frequency, TF over GST control); in assay [5], 1.03 fold enrichment (6-mer frequency, TF over GST control); in assay [6], 1.05 fold enrichment (6-mer frequency, TF over GST control). The binding signal is 1.09 fold enrichment (6-mer frequency, TF over GST control) in assay [7] and 1.1 fold enrichment (6-mer frequency, TF over GST control) in assay [8].

In the case of GCACAT, the binding signal in assay [1] was 1.2 fold enrichment (6-mer frequency, TF over GST control); in assay [2] it was 1.19 fold enrichment (6-mer frequency, TF over GST control); in assay [3], 1.12 fold enrichment (6-mer frequency, TF over GST control); in assay [4], 1.28 fold enrichment (6-mer frequency, TF over GST control); in assay [5] it was 1.07 fold enrichment (6-mer frequency, TF over GST control); in assay [6], 1.1 fold enrichment (6-mer frequency, TF over GST control). In addition, the binding signal was 1.15 fold enrichment (6-mer frequency, TF over GST control) in assay [7] and 1.14 fold enrichment (6-mer frequency, TF over GST control) in assay [8].

For TACGCC, the binding signal in assay [1] is 1.36 fold enrichment (6-mer frequency, TF over GST control); in assay [2] it was 1.36 fold enrichment (6-mer frequency, TF over GST control); in assay [3], 1.29 fold enrichment (6-mer frequency, TF over GST control); in assay [4] it was 1.26 fold enrichment (6-mer frequency, TF over GST control); in assay [5] it was 1.19 fold enrichment (6-mer frequency, TF over GST control); in assay [6], 1.2 fold enrichment (6-mer frequency, TF over GST control). The binding signal was 1.27 fold enrichment (6-mer frequency, TF over GST control) in assay [7] and 1.28 fold enrichment (6-mer frequency, TF over GST control) in assay [8].

ACTCGA: the binding signal is 1.33 fold enrichment (6-mer frequency, TF over GST control) in assay [1]; 1.3 fold enrichment (6-mer frequency, TF over GST control) in assay [2]; 1.33 fold enrichment (6-mer frequency, TF over GST control) in assay [3]; 1.29 fold enrichment (6-mer frequency, TF over GST control) in assay [4]; 1.28 fold enrichment (6-mer frequency, TF over GST control) in assay [5]; 1.22 fold enrichment (6-mer frequency, TF over GST control) in assay [6]. The binding signal was 1.27 fold enrichment (6-mer frequency, TF over GST control) in assay [7] and 1.27 fold enrichment (6-mer frequency, TF over GST control) in assay [8].
